This is a sample that favours compounds with a hit; in the whole collection about 11% have one here.
USP17 block: blocks human USP17 ubiquitin-rhodamine cleavage; actives 6.5% (n = 47,000); A8MUK1; inhibition, % at 50 µM; purified USP17, Ub-rhodamine cleavage fluorescence, 3 h
USP28 block: human USP28 deubiquitinase inhibition; purified USP28, Ub-rhodamine cleavage fluorescence, 30 min; Q96RU2; inhibition, % at 25 µM; actives 3% (n = 47,000)
USP30 block: human USP30 deubiquitinase inhibition | Q70CQ3 | purified USP30, Ub-rhodamine cleavage fluorescence | inhibition, % at 25 µM | actives 5.3% (n = 47,000) | AID 1645860
Target sequence (Q70CQ3 whole entry, looked up): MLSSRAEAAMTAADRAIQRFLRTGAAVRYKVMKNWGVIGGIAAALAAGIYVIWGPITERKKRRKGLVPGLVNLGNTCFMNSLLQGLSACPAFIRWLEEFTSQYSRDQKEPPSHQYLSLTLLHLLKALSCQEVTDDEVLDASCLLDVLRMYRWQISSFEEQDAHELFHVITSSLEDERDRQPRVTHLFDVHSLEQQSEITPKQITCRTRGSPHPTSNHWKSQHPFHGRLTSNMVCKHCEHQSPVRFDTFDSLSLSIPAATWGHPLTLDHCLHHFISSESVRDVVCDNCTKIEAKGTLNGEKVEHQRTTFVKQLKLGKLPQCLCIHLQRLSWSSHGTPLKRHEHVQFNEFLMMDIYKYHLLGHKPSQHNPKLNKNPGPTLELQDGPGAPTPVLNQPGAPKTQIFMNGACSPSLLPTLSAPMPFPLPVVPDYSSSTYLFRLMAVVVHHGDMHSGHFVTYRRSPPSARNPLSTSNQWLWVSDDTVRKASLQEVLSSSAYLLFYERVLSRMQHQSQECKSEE
Of the large screens only hits and unclear results are named; the others gave an inactive call. No stated cut-off is given here; in the data, active means inhibition above about 30%; inactive means the rest.

O=[N+]([O-])c1ccccc1C(c1c[nH]c2ccccc12)c1c[nH]c2ccccc12	USP17 block 54
COc1ccc(CN2CCN(C(=O)c3ccc(F)cc3)CC2)cn1	none
COc1ccc(-c2nc3n(n2)C(c2cccc(O)c2)C2=C(CCCC2=O)N3)cc1 (stereo unspecified)	USP17 block 51
COc1cccc(CNc2ccc(-c3nc(-c4ccccc4)no3)nn2)c1	none
Cc1nnc(-c2cnn(-c3ccccc3)c2N)n1CCc1ccccc1	none
Cc1cc(Nc2ccc3ccccc3c2)n2nc(-c3cccnc3)nc2n1	none
CC(C)CCn1c(=O)c2ccccc2n2c(CCC(=O)NCc3ccc4c(c3)OCO4)nnc12	none
COc1cccc(-c2nc(CC(=O)NCc3cccc(C(=O)O)c3)cs2)c1	none
CC(C)c1ccc(N2CCN(Cc3cccnc3)C2=O)cc1	none
COc1ccc(NC(=O)C2CCCN(S(=O)(=O)N3CCC(C)CC3)C2)cc1OC (stereo unspecified)	none
O=C(Nc1ccccc1Cl)c1ncoc1-c1cccs1	none
O=C(CCc1nnc2ccc(N3CCCC3)nn12)N1CCN(c2ccccc2F)CC1	none (no result: USP17 block)
O=C(Cc1ccccc1)Nc1cc(=O)[nH]c2nc(COc3ccccc3)nn12	none
O=C(C1CCCN(S(=O)(=O)N2CCCCCC2)C1)N1CCN(c2ccccc2)CC1 (stereo unspecified)	USP28 block 54
COc1ccc(C(=O)Nc2sc3c(c2C(=O)NCc2cccnc2)CCCC3)cc1	USP17 block 66.5
COCCN1C(=O)c2ccccc2C(C(=O)N2CCC(N3CCCCC3)CC2)C1c1cccs1 (stereo unspecified)	none
O=C(NC1CCCCC1)c1cn(-c2ccc(NC(=O)C3CC3)cn2)cn1	none
Cc1ccc(Cn2nnc(-c3noc(-c4ccc[nH]4)n3)c2C)cc1	USP28 block 62
COc1ccc(CN2CCN(C(=O)CC3CCCC3)CC2)cn1	none (no result: USP17 block)
COc1ccc(-c2nc3ccccc3o2)cc1NC(=O)c1cccs1	none
CCN(CC)S(=O)(=O)c1ccc2[nH]c(=O)cc(C(=O)Nc3ccc4c(c3)OCO4)c2c1	none
COc1cc2c(cc1OC)-c1cc(N3CCN(Cc4ccccc4)CC3)nc(=O)n1CC2	none
Cc1ccc(Cn2ccc3nc(N4CCOCC4)ncc3c2=O)cc1	none
Cc1cccc(C(=O)N2CCC3(CC2)COCCN(Cc2cccnc2)C3)c1	none
COc1cc(-c2nc3sc4c(c3c(=O)[nH]2)CCCC4)cc(OC)c1O	none
CC(=O)N1c2ccccc2NC2=C(C(=O)CC(c3ccc(C)cc3)C2)C1c1cccnc1 (stereo unspecified)	none
COc1cccc(CN2CC(=O)N3C(c4cccc5ccccc45)c4[nH]c5ccccc5c4C[C@@H]3C2=O)c1 (stereo partly specified)	none
CC(C)NC(=O)Cn1cccc1-c1nc(-c2ccc3c(c2)OCO3)no1	none
CC(=O)NC(C)C(=O)N(c1ccc(C)cc1)C1(C(=O)Nc2ccccc2)CCCCC1 (stereo unspecified)	none
COc1cccc(-c2c(NC(=O)c3cccs3)n(C)c3ccccc3c2=O)c1	none
Clc1ccc(Cn2c(NCc3ccccc3Cl)nc3ccccc32)cc1	USP30 block 34
CCn1cc(-c2cc(C(=O)N3CCC[C@]4(C)NC(=O)CCC[C@H]34)on2)cn1	none
COc1ccc(/C(C#N)=C/c2cn[nH]c2)cc1	none
Cc1ccccc1NC(=O)Cc1nnc2c(-c3nc(C4CC4)no3)cccn12	none
Cc1nn(-c2cccc(F)c2)c2c1C(C(=O)c1ccc(Cl)s1)CC(=O)N2 (stereo unspecified)	USP30 block 50
O=C1N(Cc2ccc(F)cc2)c2ccccc2S(=O)(=O)N1Cc1ccc(F)cc1	none
Cc1cccc(NC(=O)Cn2c(=O)c3cccnc3n(-c3ccccc3)c2=O)c1	none
COc1cc(-c2cc(C(=O)Nc3cc(S(=O)(=O)N4CCCCC4)ccc3N3CCCCC3)c3ccccc3n2)cc(OC)c1OC	none
O=C(CC1Nc2ccccc2OC1=O)Nc1ccc(Cl)cc1 (stereo unspecified)	none
CCOc1ccc(C(=O)N2CCC(c3[nH]nc4nccnc34)CC2)cc1	none
CC(C)c1c(O)ccc2c1CCC1[C@@](C)(C=O)CCC[C@]21C (stereo partly specified)	USP17 block 35
NC(=O)c1nnn(-c2ccc(NC(=O)c3ccc(F)c(F)c3)cc2)n1	USP17 block 64
O=C(OCc1cccc(Cl)c1)c1ccc2ccccc2n1	USP28 block 91
O=S(=O)(C1CC1)N1CCOC2(CCCN(c3ncc(F)cn3)C2)C1 (stereo unspecified)	USP30 block 35
O=C1N(Cc2ccc(F)cc2)CCN1c1ccc(C(F)(F)F)cn1	USP28 block 65
O=C(Nc1nnc(CCc2ccccc2)s1)C(=O)c1c[nH]c2ccccc12	USP30 block 35
CC1[C@@H]2[C@@H](COc3cccnc3)C[C@H](CN1C(=O)c1ccc(O)cc1)N2C (stereo partly specified)	none
O=C(Cn1c(=O)n(Cc2ccc(F)cc2)c(=O)c2sccc21)Nc1cccc(Cl)c1	USP17 block 65.0
COc1c2c(cc3c1C(c1nnnn1-c1cccc(C)c1C)N(C)CC3)OCO2 (stereo unspecified)	none
O=C(Cc1ccccc1)c1ccc(Br)s1	USP28 block 35
Cc1cc(C)cc(NS(=O)(=O)c2ccc(-c3coc(C)n3)cc2)c1	none
CCCCCCCCCCCCCCCC(=O)NC(CCC(=O)O)C(=O)NC(CCCN)C(=O)NC1Cc2ccc(cc2)OC(=O)C(C(C)CC)NC(=O)C(Cc2ccc(O)cc2)NC(=O)C(CCC(N)=O)NC(=O)C2CCCN2C(=O)C(C(C)C)NC(=O)C(CCC(=O)O)NC(=O)C(C(C)O)NC1=O (stereo unspecified)	none
COc1ccc(NC(=O)c2cc(-c3ccco3)on2)c(OC)c1	none
CCOc1ncccc1C(=O)OCC(=O)c1ccc(C)c(C)c1	USP28 block 38
COc1ccc(CNC(=O)c2ncoc2-c2ccc(OC)cc2)cc1	none
Cc1ccc(CNC(=O)CCc2c(C)nc3c(c(C)nn3-c3ccc(C)cc3)c2C)cc1	none
CC1=C(c2ccc(C)cc2)S(=O)(=O)N=C1N1CCCN(C(=O)c2ccc(C#N)cc2)CC1	none
O=C(O[C@@H]1C[C@H]2C(=O)N[C@H](Cc3ccccc3)C(=O)N2C1)c1ccccc1	none
CC(=O)c1ccc(NC(=O)CCc2c(C)c3c(C)nn(-c4ccccc4)c3n(C)c2=O)cc1	USP17 block 38.5
CC(C)OCCCn1c(=O)c2ccccc2n2c(CCC(=O)NCc3ccc4c(c3)OCO4)nnc12	USP30 block 40.5
Cn1c(=O)[nH]c(=O)c2c1nc(N1CCNCC1)n2CC(O)c1ccccc1 (stereo unspecified)	none
CCCC[C@@H](C)/C=C(C)/C=C(\C)C(=O)NC1=C[C@](O)(/C=C/C=C/C=C/C(=O)NC2=C(O)CCC2=O)[C@@H]2O[C@@H]2C1=O	USP17 block 73, USP28 block 73
Cc1nn(-c2ccc3nncn3n2)c2c1C(c1cc(F)ccc1F)CC(=O)N2 (stereo unspecified)	none
Cc1c(C(=O)N2CCCCC2)oc2ccc3c(c12)C(O)CC1(CCCCC1)O3 (stereo unspecified)	none
Cc1ccc(NC(=O)c2cn(Cc3ccccc3)nc2-c2cccnc2)cc1	USP28 block 32
COCCCNC(=O)c1ccc(Cn2c(=O)c3ccccc3n(CC(=O)Nc3ccc(OC)cc3OC)c2=O)cc1	USP17 block 75 (no result: USP28 block, USP30 block)
O=C(Cn1c(=O)n(Cc2ccc3c(c2)OCO3)c(=O)c2ncccc21)c1ccccc1	USP30 block 53.8
CS(=O)(=O)N1CCC(C(=O)NCc2cnn3ccccc23)CC1	none

Screening results deposited in PubChem BioAssay by Buhrlage Lab, Dana-Farber Cancer Institute and Novartis Institutes for BioMedical Research (Cambridge, Mass).
